Most compounds without a hit are left out; they make up all but 9.4% or so of the library.
SMN2 splice enh = SMN2 splice variant enhancement. HEK293 SMN2-luciferase splicing reporter, luminescence, 30-36 h. hit rate 2.8% among 210,000. AID 1458. Potency, µM (doses to about 46.1 µM), most hits filed as activators; note: nearly all actives have a fitted effect of over 55% in size
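HEK293 cells carry an SMN2 […]–luciferase reporter in which exon 7 inclusion puts luciferase in frame. Cells were plated 10-12 h before compound addition, then incubated 30-36 h at 37C. ONE-Glo luminescence was read; sodium butyrate at 4.5 mM final served as control.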
NPC1 prom act = activates the NPC1 promoter; AID 485313; Huh7 NPC1 promoter luciferase reporter, 24 h; Potency, µM (highest dose often 9.22 µM), most hits filed as activators; hit rate 2.4% among 320,000; note: nearly all actives have a fitted effect of over 60% in size
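Luciferase expression driven by the NPC1 promoter was measured in stably transfected Huh7 cells after a 24 h compound incubation, using a luciferase reagent and a luminescence read.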
FLuc modulator = counter-screen for miR-21 project: firefly luciferase inhibitors or activators. P08659. purified FLuc, Km substrates, luminescence inhibition. Potency, µM (series often up to 57.5 µM), actives largely listed as inhibitors. hit rate 6.9% among 360,000. AID 588342; note: nearly all actives have a fitted effect of over 55% in size
Target sequence (P08659 whole entry, looked up): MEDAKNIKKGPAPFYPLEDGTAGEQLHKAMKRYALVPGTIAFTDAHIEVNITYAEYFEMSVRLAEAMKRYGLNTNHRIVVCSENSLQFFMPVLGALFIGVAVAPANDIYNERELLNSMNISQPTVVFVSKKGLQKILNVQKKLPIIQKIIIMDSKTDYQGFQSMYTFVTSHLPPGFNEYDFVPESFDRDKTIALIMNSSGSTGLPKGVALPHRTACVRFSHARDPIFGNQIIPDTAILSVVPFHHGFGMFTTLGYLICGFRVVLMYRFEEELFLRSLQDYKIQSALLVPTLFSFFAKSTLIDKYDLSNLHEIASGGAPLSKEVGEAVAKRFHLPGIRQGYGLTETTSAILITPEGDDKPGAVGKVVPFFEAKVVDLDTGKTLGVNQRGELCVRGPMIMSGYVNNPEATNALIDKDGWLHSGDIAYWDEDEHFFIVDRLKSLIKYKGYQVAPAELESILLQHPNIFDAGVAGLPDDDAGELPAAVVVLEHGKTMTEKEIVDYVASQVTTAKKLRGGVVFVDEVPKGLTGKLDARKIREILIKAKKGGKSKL
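Biochemical qHTS of compounds, final roughly 60 µM downward over six points, against 10 nM purified firefly luciferase using Km concentrations of substrates (10 uM D-luciferin, 10 uM ATP) in Tris acetate pH 7.5 buffer; luminescence output.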
ELG1 DNA repair = blocks ELG1-dependent DNA repair in HEK293T cells | Potency, µM (series often up to 46.1 µM), actives largely listed as inhibitors | HEK293T ELG1-luciferase reporter, luminescence, 16 h; DNA damage induced by 5-fluorouridine | hit rate 2.3% among 330,000; note: nearly all actives have a fitted effect of over 55% in size
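Reporter activity after DNA damage by 5-fluorouridine is monitored. Compound-treated cells incubate 16 hr at 37 °C, then ONE-Glo is added for 30 min before luminescence reading.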
Rab9 prom act = activates the Rab9 promoter | Huh7 Rab9 promoter-luciferase reporter, luminescence, 24 h | AID 485297 | Potency, µM (doses to about 9.22 µM), most hits filed as activators | hit rate 2.8% among 320,000; note: nearly all actives have a fitted effect of over 60% in size
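Quantitative HTS format; Huh7 Rab9-luciferase reporter cells (1500/well) receive compound 2 h post-plating, incubate 24 h at 37 °C, then get luciferase reagent for 10 min before luminescence reading.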
ELG1 genotoxic = induces genotoxicity in HEK293T cells with luciferase-tagged ELG1; HEK293T ELG1-luciferase reporter, luminescence, 16 h; Potency, µM (series often up to 46 µM), usual class: activators; hit rate 1.3% among 330,000; AID 504466; note: nearly all actives have a fitted effect of over 60% in size
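ELG1-luciferase HEK293T cells, 2,000/well; compound pinned in; 16 hr, 37 °C, 5% CO2; ONE-Glo, 30 min RT; luminescence on CCD imager.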
A number is an active result; - = inactive; ? = inconclusive; . = no result given; [ ] = dose if it differs, or a comment. Calls come from the whole dose curve; as a rule, active = well fitted curve in the direction sought with a large enough effect; inconclusive = small, poorly fitted or top-dose-only effect, or another doubt; inactive = no such curve, though single readings can be large; an effect the other way counts as inactive or inconclusive.

SMILES	SMN2 splice enh	NPC1 prom act	FLuc modulator	ELG1 DNA repair	Rab9 prom act	ELG1 genotoxic
CC(=O)C1=C(c2ccc(Br)cc2)C(=O)c2ccccc2C1=O	-	-	-	3.7µM	-	-
CCCOc1ccc(/C=N/NC(=O)CSc2ccccn2)cc1OC	.	-	11µM	?	?	-
CCOC(=O)C(CC)n1nnc2sc(-c3ccccc3)cc2c1=O (stereo not drawn)	-	.	21µM	.	.	.
Cc1ccc(Cl)cc1Nc1nc(-c2sc(NC(=O)C(C)(C)C)nc2C)cs1	-	-	-	-	-	-
Cc1ccc(C)c(CN2CCC(CNC(=O)C(CC(C)C)N3Cc4ccccc4C3=O)CC2)c1 (stereo not drawn)	.	.	-	.	.	.
COc1ccc2c(C(=O)c3ccc(C)cc3)n(Cc3ccc(C(N)=O)cc3)[n+]([O-])c2c1	.	?	13µM	?	?	?
Cc1ccc(-c2nsc(SCC(=O)NCC3CCCO3)n2)cc1 (stereo not drawn)	-	-	17µM	-	-	-
Cc1ccc(Cl)cc1NC(=O)c1cnn2c(C(F)F)cc(-c3ccccc3)nc12	.	.	-	.	.	.
Nc1c(-c2cccs2)cnn1-c1nc(-c2ccc(F)cc2)cs1	-	?	7.57µM	?	?	-
CC(C)Oc1ccc(C(=O)N2CCC(c3nc4ccccc4o3)CC2)cc1	.	.	-	.	.	.
CN(Cc1ccccc1)c1nc2c(S(=O)(=O)c3ccccc3)nnn2c2ccsc12	.	.	-	.	.	.
CCc1ccccc1NC(=O)CN1CCN(C(=O)c2ccc(OCc3cn4ccccc4n3)cc2)CC1	.	-	-	6.5µM	-	-
Clc1ccc(Nc2ccc(NCc3ccccc3)nn2)cc1	-	-	?	?	-	-
CC(=O)Nc1cccc(C)c1	-	-	-	-	-	-
CCc1ccc(S(=O)(=O)n2c(C)nc3ccccc32)cc1	.	-	-	-	-	-
CCCOC1CCCN(C(=O)CCc2nnc(-c3ccc4c(c3)OCO4)o2)C1 (stereo not drawn)	.	?	?	?	3.2µM	?
COc1ccc(/C(N)=N/OC(=O)c2cccc([N+](=O)[O-])c2)cc1OC	-	-	?	-	-	?
Cc1ccc(C2c3[nH]c4ccccc4c3CCN2C(=O)CCc2ccccc2)cc1 (stereo not drawn)	.	.	-	.	.	.
COC(=O)c1ccccc1NC(=O)c1cc2nc(-c3ccc(OC)cc3)cc(C(F)(F)F)n2n1	-	.	-	.	.	.
Cc1ccc(NC(=O)c2nc[nH]c2C(=O)NCCCNC(=O)c2[nH]cnc2C(=O)Nc2ccc(C)cc2)cc1	.	.	.	5.2µM	.	-
CCn1c(SCC(=O)Nc2nc(-c3ccccc3)cs2)nnc1-c1ccccc1O	-	-	?	21µM	-	-
COc1cc(/C=C2/C(=O)NN(c3cccc(Cl)c3)C2=O)cc(OC)c1O	.	-	21µM	-	-	-
COC(=O)C1=C(C)NC(=O)/C1=C\c1cc(C)n(-c2ccc(F)cc2)c1C	-	-	19µM	-	-	-
CCOC(=O)c1ccc(NC(=O)c2nc[nH]c2C(=O)NCCCCCNC(=O)OC(C)(C)C)cc1	.	-	-	16µM	-	-
COc1ccc(/C=C2/CCc3ccccc3C2=O)cc1CN1CCOCC1	-	-	9.5µM	?	-	-
SMILES	SMN2 splice enh	NPC1 prom act	FLuc modulator	ELG1 DNA repair	Rab9 prom act	ELG1 genotoxic
CC(C)S(=O)(=O)c1nsc2nc(=O)c(/C=C3\C=Nc4ccccc43)c(N)n12	-	-	?	-	-	-
COc1cccc2sc3cc(C#Cc4ccccn4)ccc3c(=O)c12	.	.	.	?	.	-
CCc1nnc(SCC(=O)Nc2ccc(Cl)cc2F)c2cc3occc3n12	.	.	-	.	.	.
O=C(CCc1nc2ccccc2[nH]1)N1CCN(C(=O)c2ccco2)CC1	.	-	-	-	-	-
CN(CCc1ccccn1)C(=O)CCc1nnc(CCCc2ccccc2)o1	.	?	15.1µM	?	?	?
CCOc1ccc(N/C(C)=C/C(=O)c2ccc3c(c2)OCCO3)cc1	.	3.2µM	5.4µM	?	2.2µM	?
N[C@@H](CSCc1ccccc1)C(=O)O	-[9.22 µM]	.	.	.	.	.
O=C1C2C3C=CC(C4CC34)C2C(=O)N1/N=C/c1ccc([N+](=O)[O-])o1 (stereo not drawn)	-	-	-	?	-	?
Cc1ccc(N(Cc2ccc(C(=O)NCCSc3ccccn3)cc2)S(C)(=O)=O)cc1C	-	-	-	9.2µM	-	-
CCCCNc1c(-c2ccc(SC3CCCCC3)cc2)nc2ccccn12	.	2.8µM	4.8µM	?	4µM	10µM
COc1ccc(S(=O)(=O)Nc2cc3c(cc2NCc2ccccc2)n(C)c(=O)n3C)cc1	10µM	.	23.9µM	.	.	.
O=C(CN1CCN(c2ccccn2)CC1)Nc1ccc([N+](=O)[O-])cc1C(=O)Nc1ccccc1F	.	-	-	12µM	-	-
C(=N\Nc1nc(-c2ccccc2)cs1)/c1cccs1	7.9µM	-	5.4µM	?	?	16µM
O=C(/C=C/c1cccs1)Nc1ccc(S(=O)(=O)Nc2ncccn2)cc1	.	-	-	-	-	-
Cc1csc2nc(-c3cccc(NC(=O)c4ccccc4F)c3)cn12	.	.	6.7µM	.	.	.
S=C(Nc1ccccc1)Nc1nc2ccccc2n1CCOc1ccc(Br)cc1	-	-	-	?	-	?
CCOc1ccc(CNC(=O)Cn2cc3c(n2)-c2c(oc(C(=O)N4CCOCC4)c2C)CC3)cc1	.	.	-	.	.	.
O=C(/C=C/c1ccc(Cl)cc1Cl)N1CCc2ccccc21	2.5µM	1.6µM	0.6µM	?	0.79µM	6.5µM
CNC(=O)[C@H]1O[C@@H](n2cnc3c(NCc4ccc(N)cc4)ncnc32)[C@H](O)[C@H]1O	-	.	.	.	.	.
Cc1ccc(N2CC(NC(=O)c3ccco3)CC2=O)cc1 (stereo not drawn)	.	.	-	.	.	.
Cc1ccc(NC(=O)c2ccc3nc[nH]c3c2)c(O)c1	13µM	3.2µM	19µM	?	?	?
COc1ccccc1C1c2c(-c3ccc(Cl)cc3)n[nH]c2C(=O)N1c1ccc(C)cc1 (stereo not drawn)	-	.	-	.	.	.
Cc1nn(CCCC(=O)NCCc2ccccc2)c(=O)c2nccn12	.	-	-	-	-	-
Cc1cc(C)cc(Nc2cc(C)nc3nc(-c4ccco4)nn23)c1	.	.	-	.	.	.
Cc1cccc(Nc2nc(-c3ccccn3)cs2)n1	3.2µM	1.3µM	1.7µM	?	0.63µM	0.82µM
SMILES	SMN2 splice enh	NPC1 prom act	FLuc modulator	ELG1 DNA repair	Rab9 prom act	ELG1 genotoxic
CC(C)c1cc(-c2nc(-c3cccc(Cl)c3)no2)n[nH]1	.	.	6.7µM	.	.	.
Cc1nc(-c2cccc(NC(=O)COc3ccc(Cl)cc3)c2)cs1	.	-	13µM	-	-	-
COc1ccc(OC)c(N(CC(=O)NCc2ccccc2)S(=O)(=O)c2ccccc2)c1	-	.	-	.	.	.
Oc1ccc(Cl)cc1CNc1cnc2ccccc2c1	.	-	-	-	-	-
CC1CN(S(=O)(=O)c2ccc(C(=O)Nc3ccc(S(=O)(=O)N4CCOCC4)cc3)cc2)CC(C)O1 (stereo not drawn)	.	-	-	8.2µM	-	-
Cc1cccc(Nc2nc(N)c([N+](=O)[O-])c(N3CCCC(C)C3)n2)c1 (stereo not drawn)	-	-	-	26µM	-	-
CC(=O)Nc1ccc(NC2=C/C(=N/S(=O)(=O)c3cccs3)c3ccccc3C2=O)cc1	-	-	?	1.6µM	-	-

Screens: PubChem BioAssay, National Center for Advancing Translational Sciences (NCATS)
